Screening data: PubChem, National Center for Advancing Translational Sciences (NCATS)
IP6K1 inhibitor = IP6K1 kinase inhibition | Q92551 | IP6K1 kinase, ADP-Glo luminescence, 2 h; active compounds read low | activity change, % (series mostly up to about 58 µM) | hit rate 0.81% among 140,000; in the data active means activity change below about -25%
Target sequence (Q92551 whole entry, looked up): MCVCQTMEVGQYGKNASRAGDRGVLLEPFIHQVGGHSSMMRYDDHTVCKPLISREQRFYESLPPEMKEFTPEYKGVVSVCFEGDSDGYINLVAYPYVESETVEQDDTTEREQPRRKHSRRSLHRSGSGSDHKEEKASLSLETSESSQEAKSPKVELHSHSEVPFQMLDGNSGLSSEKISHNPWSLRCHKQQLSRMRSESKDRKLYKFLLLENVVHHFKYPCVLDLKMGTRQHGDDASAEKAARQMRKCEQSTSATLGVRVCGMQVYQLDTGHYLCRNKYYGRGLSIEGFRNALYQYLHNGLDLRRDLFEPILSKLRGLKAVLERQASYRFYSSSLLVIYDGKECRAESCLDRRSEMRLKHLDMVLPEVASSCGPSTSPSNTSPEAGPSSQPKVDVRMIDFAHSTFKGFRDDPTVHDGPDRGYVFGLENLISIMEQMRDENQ
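ADP-Glo luminescence measures ADP made by human IP6K1 during a 2 h RT reaction with ATP/IP6 (mix at 1.3 mM/130 uM); top library doses 57.5 and 19.1 uM final.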
KDM5B inhibitor = blocks human KDM5B histone demethylase activity | KDM5B demethylase, FDH-coupled NADH fluorescence (FDH is formaldehyde dehydrogenase) | Potency, µM (doses to about 57.7 µM), usual class: inhibitors | hit rate 2.6% among 220,000 | AID 1347165; further: nearly all actives have a fitted effect of over 70% in size
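qHTS format, multiple compound concentrations. Buffer 50 mM HEPES pH 7.5/0.01% Tween-20; 200 nM KDM5BΔAP final; 10 min compound preincubation; substrate-mix levels 12.5 µM peptide, 25 µM α-KG, 0.25 mM NAD⁺; 30 min RT; ΔRFU.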
IP6K1 inh cnf = human IP6K1 inhibition, confirmatory; shares compounds with IP6K1 inhibitor; recombinant IP6K1 kinase, ADP-Glo luminescence, 2 h; Potency, µM (top dose mostly 49 µM), actives largely listed as inhibitors; hit rate 13% among 1,200; AID 1645852; further: nearly all actives have a fitted effect of over 65% in size
A number is an active result; - = inactive; ? = inconclusive; . = not tested or not shown; ! = repeats disagree. The list is not random: actives were taken first. Their share in the collection is about 2.8%. Unless noted, the call rests on the fitted dose curve; in most records, active means well fitted inhibition curve with a large enough effect; inconclusive means small, poorly fitted or top-dose-only effect; inactive means no such curve, though single readings can be large or run the other way.

SMILES	IP6K1 inhibitor	KDM5B inhibitor	IP6K1 inh cnf
COCCN1CCCN(C(=O)C2CC2)c2ccccc21	-	?	.
COc1cccc(CNC(=O)[C@@H]2C[C@@H](O)CN2C2CCN(C(=O)CCn3nc(C)cc3C)CC2)c1	-	-	.
COCC(=O)NC1CCN(c2ccc3nnc(-c4ccccc4)n3n2)CC1	-	.	.
Cc1cnn(CCC(=O)N2C[C@@H](CO)[C@H](c3ccncc3)C2)c1	-	-	.
CCCc1noc(-c2ccn3c(CNC(=O)c4ccccc4Cl)nnc3c2)n1	-	-	.
COc1ccc(-c2cc(C(=O)NCc3c(C)cc(C)[nH]c3=O)c3c(c2)N(C(C)C)CCO3)cc1OC	-27	35µM	?
Cc1cccc(NC(=O)CSc2cn(CC(=O)N3CCCCCC3)c3ccccc23)c1	-41	-	-
N#Cc1ccccc1-c1ccc(C=O)o1	.	-	.
CCN(CC)c1ccc2nnc(CCC(=O)N3CCC(C)CC3)n2n1	.	-	.
COc1ccc(-c2c(C(=O)NCc3ccccn3)nc3sccn23)cc1	-30	.	-
c1csc(-c2nc(N3CCOCC3)c3ccccc3n2)c1	.	-	.
O=[S+]([O-])(c1ccc(Cl)cc1)c1nnn2c1nc(NC1CC1)c1ccccc12	-	-	.
CN1C[C@H](NCC2CC2)CCC[C@@H](C(=O)NC2CCOCC2)CC1=O	-	-	.
O=C(Nc1ccc(Cl)nc1)c1cccn2cncc12	-	?	.
CCOC(=O)Cc1ccc(C(=O)/C=C/c2ccc(Cl)cc2)cc1	.	-	.
COc1cccc(NC(=O)CSc2nnc3scc(-c4ccc(Cl)cc4)n23)c1	-36.9	-	-
CC(C)NC(=O)c1cccc(I)c1	.	-	.
CC(C)CNC(=O)CN1CCN(c2nc(-c3cccs3)nc3ccccc23)CC1	.	-	.
O=C1COc2ccc(-c3ccoc3)nc2CN1Cc1ccc(C(F)(F)F)cc1	-29	35µM	?
CCc1nnc(NC(=O)CN2CCN(c3cccc(C)c3C)CC2)s1	.	-	.
CS(=O)(=O)CCNCc1ccc(-c2ccc3ncnc(Nc4ccc(OCc5cccc(F)c5)c(Cl)c4)c3c2)o1	-	.	.
Cn1ccc(C(=O)N[C@@H]2CN(c3ncccn3)C[C@H]2CO)n1	-	?	.
COc1ccc(OC)c([S+](=O)([O-])c2nnn3c2nc(N2CCOCC2)c2ccccc23)c1	-	-	.
Cc1nc([C@@H]2CN(C(=O)CCc3c[nH]c4ccccc34)C[C@H]2C(N)=O)n[nH]1	-	-	.
c1cncc(-c2cc(-c3cccc(N4CCOCC4)c3)cn3cncc23)c1	-	?	.
SMILES	IP6K1 inhibitor	KDM5B inhibitor	IP6K1 inh cnf
O[C@H]1CC[C@@H](Cc2cc(COc3ccccc3)on2)O[C@@H]1CNCc1cccc(Cl)c1	-	-	.
CCOC(=O)[C@H]1C[C@]2(CCCCN(CCOC(C)=O)C2=O)N(C(=O)CC(C)C)[C@H]1c1ccco1	-	.	.
COc1ccc(-c2cccc(C(=O)NCC(F)(F)F)c2)nn1	-	.	.
COCCNC(=O)c1ccc2c(=O)n(CCc3ccccc3)c(SCC(=O)CC(=O)OC)nc2c1	-25	-	-
Clc1cccc(-c2ccc(CN3CCN(C4CCNC4)CC3)o2)c1 (stereo not drawn)	-28	?	-
N#Cc1cccc(NC(=O)N2C[C@@H]3C[C@H](C2)c2ccc(-c4ccc(OC(F)(F)F)cc4)c(=O)n2C3)c1	-	-	.
NC(=O)Cc1c[nH]c2ncc(-c3cccc(C(F)(F)F)c3)cc12	-32	?	?
O=c1c(-c2cccc(C(F)(F)F)c2)ccc2n1C[C@H]1C[C@@H]2CN(S(=O)(=O)c2ccccc2)C1	-	?	.
CN(c1ccccc1)c1cc(=O)c2ccnc(-c3cncnc3)c2o1	-26	?	-
O=S(=O)(c1ccc(Cl)cc1)c1nc(-c2cccs2)oc1N1CCCCC1	-27	?	-
Cn1ncc2c(Nc3cccc(F)c3)ncnc21	-28	?	?
Cn1ccc(NC(=O)C2(C)CCc3cnc(Nc4ccccc4)nc32)n1 (stereo not drawn)	-	-	.
CCS(=O)(=O)c1ncc(Cl)c(C(=O)N2CCN(c3cccc(Cl)c3)CC2)n1	-	-	.
O=C(Cn1cc(SCc2cccc(F)c2)c2ccccc21)N1CCCC1	-97	-	?
Cn1cc(-c2cnc3[nH]cc(CC(=O)Nc4ccc(C(F)(F)F)cc4)c3c2)cn1	-	?	.
CS(=O)(=O)NCCc1ccc(C(=O)COc2ccc(Br)cc2Cl)s1	.	-	.
COc1cccc(-c2cnc3[nH]cc(CC(N)=O)c3c2)c1	-44	35µM	?
Cc1ccc(-c2nnn3c2nc(N2CCC(C)CC2)c2ccccc23)cc1	-28.9	?	-
COc1ccccc1N1CCN(S(=O)(=O)CCNC(=O)C(c2ccccc2)c2ccccc2)CC1	-	-	.
Nc1c(S(=O)(=O)O)cc(Nc2ccc(Nc3nc(Cl)nc(Nc4ccc(S(=O)(=O)O)cc4)n3)c(S(=O)(=O)O)c2)c2c1C(=O)c1ccccc1C2=O	.	.	2.9µM
Cc1noc(C)c1-c1cc2c(cc(-c3ccccc3)n2C)c(N(C)C)n1	-	-	.
COc1ccccc1-c1cc2c(ccn2C(C)C)c(C(=O)NCc2c(C)cc(C)[nH]c2=O)n1	-	?	.
CCOc1ccc(-c2cc(C(=O)Oc3ccc(C#N)cc3)no2)cc1	-27.1	?	?
O=C1C(SCCO)=C(SCCO)C(=O)c2ccccc21	.	.	10µM
CC(C1CC1)N(C)CC(=O)NC(C)(C#N)C(C)C (stereo not drawn)	.	-	.
SMILES	IP6K1 inhibitor	KDM5B inhibitor	IP6K1 inh cnf
COc1c2c(c(CO)c3c1C(=O)OC3)OC1(C)CCC3(O)C(C)(C)OC(=O)CCC3(C)C1C2 (stereo not drawn)	-	.	.
COc1cccc(CN2CCc3nn(C)c(=O)n3CC2)c1OC	-	-	.
CO[C@H]1C(=O)N(C2CCN(C(=O)Nc3ccccc3F)CC2)[C@H]1c1ccncc1	-	-	.
CC(C)N1CCCC(CNC(=O)c2ccccc2C(F)(F)F)C1 (stereo not drawn)	.	-	.
O=Cc1cnccc1-c1ccccc1	.	-	.
COc1ccccc1-c1cc(-c2ccncc2)c2cncn2c1	-	?	.
COCCCNC(=O)c1nc2sccn2c1-c1cccnc1	-	.	.
COc1cc(O)c2c(c1)/C=C/C[C@H](O)[C@H](O)C(=O)/C=C\C[C@H](C)OC2=O	-30	.	?
CN(C)c1nc(N2CCC(O)(c3cccnc3)CC2)ncc1F	-	?	.
Cc1oc2ncnc(N3CCOCC3)c2c1C(=O)Nc1ccc(C(C)C)cc1	.	-	.
Cc1ccccc1CNC(=O)c1cnc2sc(N3CCOCC3)nn2c1=O	-100	?	-
O=C(Nc1cccc(F)c1)Nc1ccc2sc(NS(=O)(=O)c3ccccc3)nc2c1	.	-	.
O=[N+]([O-])c1ccc(CNc2nc(NCc3cccc(C(F)(F)F)c3)nc3nc[nH]c23)cc1	-75	.	1.6µM!
